# Where “and” joins values, the source holds several entries; their conditions need not be identical. Identical values can stand only once. Records with an inconclusive call do not appear. A number with no mark means an inactive call. Calls of active or inactive are those of the source. Calls come from the whole dose curve; as a rule, active = well fitted cell-killing curve with a large enough effect; inconclusive = small, poorly fitted or top-dose-only effect; inactive = no such curve, though single readings can be large or run the other way.
# Test: qHTS of pediatric cancer cell lines to identify multiple opportunities for drug repurposing: Confirmatory screen for Rh41 cells (AID 1347123);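 note: 48 h compound exposure; nearly all actives have a fitted effect of over 60% in size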;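 for activity change, negative = cytotoxic: plate controls were DMSO for no effect and bortezomib for full effect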
# Conditions: Rh41 rhabdomyosarcoma cells, viability/cytotoxicity qHTS; series mostly up to 45.9 µM; activity change, negative = cytotoxic: at the top concentration
# How it was run: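 Cells (500-1,000/well) rested 5 h, then received compounds for 48 h; metabolically active cells were measured by CellTiter-Glo luminescence. Final concentrations spanned up to 46 µM (MIPE, 11-point) or 0.59 nM-46 µM (NPC, 8-point) in primary screens, 11-point in follow-ups.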
# Potency is the fitted concentration of half-maximal effect.
Structure (SMILES),Potency,"activity change, negative = cytotoxic"
Cc1ccc(Nc2nccc(N(C)c3ccc4c(C)n(C)nc4c3)n2)cc1S(N)(=O)=O,10.4 µM (active),–
CN(C)c1ccc2nc3ccc(=[N+](C)C)cc-3sc2c1,2.61 µM (active),–
CS(=O)(=O)OCCCCOS(C)(=O)=O,–,-1.52%
Cc1ccc(NC(=O)c2ccc(CN3CCN(C)CC3)cc2)cc1Nc1nccc(-c2cccnc2)n1,–,-26.1%
Nc1ccn([C@@H]2O[C@H](CO)[C@@H](O)C2O)c(=O)n1 (stereo partly drawn),–,0.762%
CN(C)c1ccc(O)c2c1C[C@H]1C[C@H]3[C@H](N(C)C)C(=O)C(C(N)=O)=C(O)[C@@]3(O)C(=O)C1=C2O,–,-28.7%
O=C(NCC1CCCCN1)c1cc(OCC(F)(F)F)ccc1OCC(F)(F)F (stereo not drawn),–,3.07%
C=C(c1ccc(C(=O)O)cc1)c1cc2c(cc1C)C(C)(C)CCC2(C)C,–,-13.3%
CC(=O)O[C@H]1C(=O)[C@@]2(C)C([C@H](OC(=O)c3ccccc3)[C@]3(O)C[C@H](OC(=O)[C@H](O)[C@@H](NC(=O)c4ccccc4)c4ccccc4)C(C)=C1C3(C)C)[C@]1(OC(C)=O)CO[C@@H]1C[C@@H]2O (stereo partly drawn),0.0104 µM (active),–
CCCCc1ccc2nc(NC(=O)OC)[nH]c2c1,0.131 µM (active),–
Oc1ccc(-c2nc(-c3ccc(F)cc3)c(-c3ccncc3)[nH]2)cc1,1.47 µM (active),–
Cc1nc(Nc2ncc(C(=O)Nc3c(C)cccc3Cl)s2)cc(N2CCN(CCO)CC2)n1,2.61 µM (active),–
C[C@]12CCC(=O)C=C1CC[C@@H]1[C@H]2[C@@H](O)C[C@@]2(C)[C@H]1CC[C@]2(O)C(=O)CO,–,-19.9%
CCc1nc(N)nc(N)c1-c1ccc(Cl)cc1,10.4 µM (active),–
Nc1ncn([C@H]2C[C@H](O)[C@@H](CO)O2)c(=O)n1,–,14.6%
CCN(CC)C(=S)SSC(=S)N(CC)CC,0.261 µM (active),–
c1cnc2cc3c(cc2n1)C1CNCC3C1,–,6.77%
O=C1c2c(O)cc(O)cc2OC(c2ccc(O)c(O)c2)C1O (stereo not drawn),–,33.8%
CCN(CC)CCOc1ccc(Nc2ncc3cc(-c4c(Cl)cccc4Cl)c(=O)n(C)c3n2)cc1,9.27 µM (active),–
CC[C@]1(O)C[C@H]2CN(CCc3c([nH]c4ccccc34)[C@@](C(=O)OC)(c3cc4c(cc3OC)N(C=O)[C@H]3[C@@](O)(C(=O)OC)[C@H](OC(C)=O)[C@]5(CC)C=CCN6CC[C@]43[C@@H]65)C2)C1,23.3 nM (active) and 18.5 nM (active),–
CCN(CCO)CCCC(C)Nc1ccnc2cc(Cl)ccc12 (stereo not drawn),–,-18.1%
O=C(CCc1ccc(O)cc1)c1c(O)cc(O)cc1O,–,-6.94%
Nc1nc(OCc2ccccc2)c2[nH]cnc2n1,–,-10.8%
CCOc1cc(CC(=O)N[C@@H](CC(C)C)c2ccccc2N2CCCCC2)ccc1C(=O)O,–,9.55%
Cc1c(C(=O)NN2CCCCC2)nn(-c2ccc(Cl)cc2Cl)c1-c1ccc(Cl)cc1,18.5 µM (active),–
CC(C)C[C@H](NC(=O)[C@H](Cc1ccccc1)NC(=O)c1cnccn1)B(O)O,0.0165 µM (active),–
Nc1nc(Cl)nc2c1ncn2[C@H]1C[C@H](O)[C@@H](CO)O1,–,-24.6%
COc1cc(C(C)=O)ccc1OCCCN1CCC(c2noc3cc(F)ccc23)CC1,18.5 µM (active),–
